# Shown are actives, neighbours in structure and some others; about 1.5% of the full set was active somewhere.
# IDE cell activ – human IDE activators in live cells, primary screen, fluorescence polarization, HEK cells, FAbeta-B substrate; Insulin-degrading enzyme (Homo sapiens), P14735; actives 0.073% (n = 340,000); FAbeta-B cleavage; 0% vehicle, 100% cell-free pure enzyme wells; activation, % at 5.96 µM;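 active means activation above the mean of all tested compounds plus 3 SD, set per screening campaign, cut at about 17% in these data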
# RTF Ca sens inh – cardiac RTF calcium sensitivity inhibitors, primary screen, biochemical, IANBD-TnC fluorescence, EC70 calcium; inhibition, % at 7.15 µM; AID 493244, 2011; Troponin I, cardiac muscle (Homo sapiens) + Troponin T, cardiac muscle (Homo sapiens) + …; actives 0.12% (n = 340,000); IANBD-labeled cardiac RTF, Ca2+ fluorescence;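 active means inhibition above the mean inhibition of all tested compounds plus 3 SD, cut at about 17% in these data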;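 further: assay run at fixed EC70 calcium of 1.6 mM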
# RTF Ca sens act – cardiac RTF calcium sensitivity activators, primary screen, biochemical, IANBD-TnC fluorescence, EC20 calcium. Troponin I, cardiac muscle (Homo sapiens) + Troponin T, cardiac muscle (Homo sapiens) + …. IANBD-labeled TnC RTF fluorescence at EC20 calcium; 0% EC20 calcium, 100% full calcium. activation, % at 7.2 µM. actives 0.24% (n = 340,000). AID 493008, 2010;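 active means activation above the mean over all tested compounds plus 3 SD, cut at about 30% in these data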;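 further: rise in fluorescence read as greater calcium sensitivity of cardiac thin filaments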
# IDE inh – human IDE inhibitors in live cells, primary screen, fluorescence polarization, HEK cells, FAbetaB substrate. FAbetaB cleavage. inhibition, % at 5.59 µM. actives 0.41% (n = 320,000). AID 434962, 2010;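 active means percent inhibition above the average of all tested compounds plus 3 SD, set per screening campaign, cut at about 16% in these data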;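 further: IDE supplied by intact live HEK cells; FP after avidin binding of uncleaved biotin substrate so inhibition keeps polarization high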
# CRFBP-R2 agonist – agonists of CRF-BP/CRF-R2 complex, primary screen, cell-based, HEK293, calcium dye fluorescence, uHTS; calcium dye fluorescence (FLIPR); percent of saturating CRF peptide response; activation, % at 13.2 µM; actives 0.46% (n = 350,000); AID 588473, 2011;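 active means activation of at least 50%, plus an integration ratio under a set limit after plate pattern correction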
# CRFBP-R2 block – antagonists of CRF-BP/CRF-R2 complex, primary screen, cell-based, HEK293, calcium dye fluorescence, uHTS. actives 0.59% (n = 350,000). AID 588475, 2011. CRF-induced calcium fluorescence. inhibition, % at 11.8 µM;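 active means inhibition of the ligand-induced calcium signal above about 50% at the single tested concentration, limit read from the data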
# A number is an active result; – = inactive; · = not tested or not shown.
SMILES,IDE cell activ,RTF Ca sens inh,RTF Ca sens act,IDE inh,CRFBP-R2 agonist,CRFBP-R2 block
COC(=O)c1cc2c(=O)c3ccccc3oc2nc1C,–,–,–,·,–,–
C#CCOCCOCCOCCNc1nc(N2CCN(C(=O)CCCCCCCCCCNC(=O)[C@H](CO)n3cc(CCCSC)nn3)CC2)nc(N2CCN(C(=O)CCCCCCCCCCNC(=O)[C@H](CCCN=C(N)N)n3cc(C[C@@H](C)CC)nn3)CC2)n1,55,–,–,–,–,–
O=C(NNc1ncnc2sccc12)c1ccc(Cl)cc1,·,·,·,–,–,–
COc1cc(OC)c2ccc(=O)oc2c1C(CCN1CCOCC1)c1ccc2c(c1)OCO2 (stereo unspecified),–,–,–,·,–,76
COc1cc2c(cc1OC)C(=O)N1[C@H]3c4ccccc4OC[C@@H]3[C@H](c3ccccc3)[C@]1(C)C(=O)N2,–,–,–,–,–,–
Cc1ccc(/C=N/N(Cc2ccccc2)c2ccccc2)o1,–,–,–,–,–,–
Cc1ccc(S(=O)(=O)N2CCOCC2)cc1C(=O)Nc1ccc(-c2cn3ccsc3n2)cc1,–,–,–,20,–,–
CN(C)c1nc(N)c2nccnc2n1,–,–,–,·,–,–
CC(C)Oc1ccc(C(=O)NC2(C(F)(F)F)NC(=O)N(CCCc3ccccc3)C2=O)cc1 (stereo unspecified),–,–,–,–,–,–
Oc1ccccc1N=Cc1c(O)ccc2ccccc12,–,–,–,·,123,–
CC(OC(=O)c1ccccc1C(=O)N(C)C1CCCCC1)C(=O)NC1(C#N)CCCCC1 (stereo unspecified),–,–,–,–,–,–
O=C(Nc1ccccc1Cl)C1CCCN(S(=O)(=O)c2ccc(-n3cnnn3)cc2)C1 (stereo unspecified),–,–,–,–,–,–
CC(C)(C)S(=O)(=O)/C(C#N)=N/Nc1ccc(Cl)cc1,–,–,–,–,–,65
COc1cccc2c1C(=O)c1c(O)c3c(c(O)c1C2=O)CC(O)(C(C)=O)CC3OC1CC(N(C)C)C(O)C(C)O1 (stereo unspecified),–,–,190.0,·,89.2,–
Cc1ccc(S(=O)(=O)Nc2ccc(C(=O)N3CCCC3)cc2)cc1,–,–,–,–,–,–
CC1(C)CC(=O)C(N=Nc2ccc3ncsc3c2)=C(O)C1,–,–,–,–,–,–
C#CCOCCOCCOCCNc1nc(N2CCN(C(=O)CCCCCCCCCCNC(=O)Cn3cc(C[C@@H](C)O)nn3)CC2)nc(N2CCN(C(=O)CCCCCCCCCCNC(=O)[C@H](CCCN=C(N)N)n3cc(C[C@@H](C)CC)nn3)CC2)n1,35,–,–,–,–,–
COc1ccccc1-c1c(NC(=O)C(C)C)n(C)c2ccccc2c1=O,–,–,–,–,–,106
COc1cc(-c2c(C#N)c(N)nc3[nH]c(=S)[nH]c(=O)c23)ccc1O,–,–,–,–,–,–
COc1ccc(OC)c(/C=C2\N=C(c3ccccc3)OC2=O)c1,–,–,–,–,104,–
O=C(N/N=C/c1ccncc1)/C(=C/c1ccccc1)NC(=O)c1ccccc1,–,–,–,–,–,–
CC(=O)N1CCc2cc(S(=O)(=O)NCCC(=O)N3CCN(Cc4ccccc4)CC3)ccc21,19,–,–,–,–,–
COCC1CCN(Cc2nc(-c3ccc4c(c3)OCO4)no2)C1 (stereo unspecified),–,–,–,–,203,–
COc1ccccc1CNC(=O)/C=C/c1ccc(Br)o1,–,–,–,–,–,–
Cc1cc2[nH]c(=O)c(=O)[nH]c2cc1S(=O)(=O)NCc1ccc(Cl)cc1,–,–,–,–,–,–
SMILES,IDE cell activ,RTF Ca sens inh,RTF Ca sens act,IDE inh,CRFBP-R2 agonist,CRFBP-R2 block
COc1ccc(CN2CCN(C(=O)c3cccs3)CC2)c(OC)c1OC,–,–,–,–,–,58
CC(=O)N(Cc1ccco1)c1nc(C(=O)Nc2ccc(Cl)cc2)c(C)s1,–,–,–,–,–,65
C=CCN1C(c2cccc(C(F)(F)F)c2)=CS/C1=C(\C#N)c1nnc(N2CCOCC2)n1-c1ccccc1,·,·,·,·,58,–
CCN1CCN(c2nc3ccccn3c(=O)c2C=O)CC1,–,–,–,–,–,–
COc1ccccc1C/C(N)=N/OC(=O)COc1cccc(C)c1C,–,19,–,–,–,–
CCNC(=O)C1CC(=O)N(CCCc2ccccc2)C(=Nc2ccccc2)S1 (stereo unspecified),–,–,–,–,–,–
Cc1nn(CCCC(=O)NCc2ccco2)c(=O)c2nn(-c3ccccc3)c(C)c12,–,–,–,–,–,–
COc1c(Cl)cc(Cl)cc1CNc1ccc(S(N)(=O)=O)cc1,–,–,–,–,–,58.0
Cc1ccc(C(=O)Nc2ccnc(-c3cccnc3)n2)cc1,–,–,–,–,–,–
COc1ccc(OC[C@@H](O)CNC(=O)c2cccc3c2C(=O)c2ccc(Cl)cc2S3(=O)=O)cc1,–,–,–,–,–,–
CCCC(=O)OCCNc1cc(Sc2nc3ccccc3[nH]2)c2nonc2c1[N+](=O)[O-],–,–,–,–,–,91
O=c1cc(CN2CCCc3ccccc32)nc2sccn12,–,–,61.9,–,–,–
CSc1cccc(CNC(=O)C2CCC(=O)N(CCCN3CCCC3=O)C2)c1 (stereo unspecified),–,–,–,–,–,–
C=CCO/N=C/C1C(=O)CC(C)(C)CC1=O,–,–,–,–,–,–
COc1ccccc1NC(=O)CN1C(=O)CCS(=O)(=O)c2ccccc21,–,–,–,–,–,84.5
COc1cc2[nH]c(=O)n(CCCCCC(=O)NC3CCCC3)c(=O)c2cc1OC,–,–,–,–,–,67
COc1ccc(C2CCCN2C(=O)Nc2ccc(C)c(C)c2)cc1OC (stereo unspecified),–,–,–,–,–,80.4
CC(OC(=O)/C(C#N)=C/c1ccc(N(C)C)cc1)C(=O)NCc1ccco1 (stereo unspecified),–,–,–,–,·,·
CSc1ccccc1NC(=O)c1cc(CC(C)C)on1,–,–,–,–,–,62.7
Cn1c(O)c(/C=N/NC(=O)c2cc3ccccc3cc2O)c2ccccc21,–,–,40.1,–,117.1,–
C=CCN1C(c2ccc(Br)cc2)=CS/C1=C(\C#N)c1nnc(N2CCOCC2)n1-c1ccccc1,–,–,–,·,–,–
Cc1ccc(S(=O)(=O)N(C)CC(=O)NCCCc2ccccc2)cc1,–,–,–,–,61.4,–
CCOC(=O)C1=C(C)NC(C)=C(C(=O)OCC)C1/C=C/c1ccccc1,–,–,–,–,–,–
Cc1noc(C)c1S(=O)(=O)N1CCC(C(=O)N2CCN(c3ccc(Cl)cc3)CC2)CC1,–,–,–,–,–,58
CCOC(=O)C1(CC2CC2)CCN(Cc2cnc(N(C)C)s2)CC1,17.4,–,–,–,–,–
